Bioassay records from PubChem BioAssay.
In the library only some 0.53% were active in any assay of this set; here they are far more common.
USP1 inh: blocks the human USP1/UAF1 deubiquitinase complex | recombinant USP1/UAF1, Ub-Rhodamine cleavage fluorescence | Potency, µM (top dose mostly 57.1 µM), without a hit: at the highest dose activity change, negative = inhibition, hits mostly inhibitors | 0.23% of 390,000 active; further: potency means the concentration at half of the fitted maximal effect; nearly all actives have a fitted effect of over 60% in size
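USP1/UAF1 complex at 1 nM was preincubated with compound for 15 min at room temperature, then Ub-Rho substrate (150nM final) was added. Fluorescence (480/540 nm) was read kinetically, 6 reads every 60 seconds.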
PI4K2A block: inhibitors of human PI4K2A; Q9BTU6; purified PI4K2A, ADP-Glo luminescence, 1 h; stronger effect = lower value; activity change, negative = inhibition, % at 76.9 µM; 0.13% of 420,000 active; in the data active means activity change below about -50%; inconclusive means mostly about -30% to -49%;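 further: -100% = wells without enzyme as full effect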
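In this quantitative HTS, ADP production by PI4K2A was quantified luminescently after 1 h at ambient temperature; 100 microM adenosine served as plate-quality control.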
GLS inh: inhibitors of human glutaminase (GLS); 0.21% of 410,000 active; O94925; Potency, µM (highest dose often 45.5 µM), inactives show top-dose activity change, negative = inhibition, actives largely listed as inhibitors; GLS enzymatic activity, qHTS titration; further: potency means the concentration at half of the fitted maximal effect
Target sequence (O94925 whole entry, looked up): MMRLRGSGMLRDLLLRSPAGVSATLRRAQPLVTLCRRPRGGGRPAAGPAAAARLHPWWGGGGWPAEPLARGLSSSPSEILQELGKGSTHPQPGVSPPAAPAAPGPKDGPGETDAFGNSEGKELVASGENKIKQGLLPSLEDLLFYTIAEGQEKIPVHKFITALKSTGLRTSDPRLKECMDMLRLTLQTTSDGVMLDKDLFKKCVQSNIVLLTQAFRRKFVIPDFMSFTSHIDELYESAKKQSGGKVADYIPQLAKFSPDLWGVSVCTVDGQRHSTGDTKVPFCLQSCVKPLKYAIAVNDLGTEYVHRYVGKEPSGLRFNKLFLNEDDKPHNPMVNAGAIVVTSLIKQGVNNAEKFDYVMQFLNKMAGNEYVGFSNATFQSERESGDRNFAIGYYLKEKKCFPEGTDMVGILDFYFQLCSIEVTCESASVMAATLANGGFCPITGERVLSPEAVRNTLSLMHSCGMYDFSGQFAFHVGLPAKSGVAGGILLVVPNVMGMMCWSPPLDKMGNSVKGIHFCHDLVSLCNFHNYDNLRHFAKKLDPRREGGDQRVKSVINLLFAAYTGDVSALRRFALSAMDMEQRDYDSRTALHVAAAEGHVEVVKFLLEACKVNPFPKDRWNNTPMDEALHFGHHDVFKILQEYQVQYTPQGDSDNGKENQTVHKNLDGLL
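Coupled fluorescence readout: glutamate oxidase/HRP/Amplex Red detect glutamate formed by hKGA from L-glutamine (1 mM solution added). Buffer 45 mM KH2PO4 pH 8.2, 0.02% Tween-20; reads at t0 and 30 min RT.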
PGK inhibitor: inhibitors of T. brucei phosphoglycerate kinase. 0.043% of 380,000 active. Potency, µM (top dose mostly 57.5 µM), inactives show at the top dose activity change, negative = inhibition, most hits filed as inhibitors. P07378. AID 602233. PGK/GAPDH coupled, Kinase-Glo luminescence, 60 min; further: potency means the concentration at half of the fitted maximal effect; nearly all actives have a fitted effect of over 60% in size
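Recombinant glycosomal PGK reaction used 1,3-bisphosphoglycerate generated in-well by GAPDH (100nM final) in 100mM TEA pH 7.6, 5mM MgCl2, 0.01% Tween-20. After 60 minutes at room temperature, ATP was read by Kinase-Glo Plus luminescence end-point.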
Starred values were filed as active, the others as inactive; ! = not confirmed by another sample. Unless noted, the call rests on the fitted dose curve; in most records, active means well fitted curve in the direction sought with a large enough effect; inconclusive means small, poorly fitted or top-dose-only effect, or another doubt; inactive means no such curve, though single readings can be large; an effect the other way counts as inactive or inconclusive. Unless noted, on the % scale 0 is the no-effect control and ±100 the full control effect.

`COc1ccc(-c2nc3ccc(C4=C(C)CC(=O)NN4)cc3[nH]2)cc1` gave GLS inh 31.6µM*.
`Cc1ccc(NC(=O)/C(=C/C=C/c2ccccc2)NC(=O)c2ccccc2)cc1` gave USP1 inh -14.0%, PI4K2A block -4.1, GLS inh -0.8% and PGK inhibitor 3.9%.
Screening Cc1ccc(/C=C/c2nc3ccccc3n2S(=O)(=O)c2cccc(Cl)c2)cc1 returned USP1 inh -18.7%, PI4K2A block -63.1*, GLS inh -7.6% and PGK inhibitor -3.9%.
Screening O=C1/C(=C\c2ccccc2)CN(C(=O)CCN2CCCCC2)C/C1=C/c1ccccc1 returned USP1 inh -14.7%, PI4K2A block -23.7, GLS inh 1.1% and PGK inhibitor 1.6%.
N#Cc1c(N2CCCC2)nc(N)c2c(N)nc(N3CCCC3)cc12 was read as USP1 inh 0.316µM*, PI4K2A block inconclusive, GLS inh 17.5% and PGK inhibitor inconclusive.
For CCN1CCc2c(sc(NC(=O)c3ccc(S(=O)(=O)N(CC)c4ccccc4)cc3)c2C(N)=O)C1 the results were USP1 inh 28.2µM*, PI4K2A block 0.3, GLS inh -25.3% and PGK inhibitor -0.3%.
COc1cc(/C=C2\C(=O)N(c3ccc(S(N)(=O)=O)cc3)N=C2C)ccc1OC(=O)c1ccco1 was read as USP1 inh inconclusive, PI4K2A block -52.2*, GLS inh -13.2% and PGK inhibitor inconclusive.
For Oc1cccc(/C=N/NC(=S)Nc2cccnc2)c1O the results were USP1 inh -21.4%, PI4K2A block 3.1, GLS inh 10µM* and PGK inhibitor -15.7%.
O=C(CCO)c1ccc(O)cc1 was read as USP1 inh 8.0%, PI4K2A block -16.0, GLS inh 7.94µM* and PGK inhibitor inconclusive.
CN1[C@@H]2CCC[C@@H]1CC(NC(=O)c1nn(C)c3ccccc13)C2 (stereo partly specified) was read as GLS inh 23.3%.
Screening O=C(NC1(O)C(=O)c2ccccc2C1=O)c1ccccc1 returned USP1 inh 17.8µM*, PI4K2A block inconclusive, GLS inh 3.0% and PGK inhibitor -17.3%.
For Cc1ccccc1-c1cn(-c2ccccc2)c(=S)[nH]1 the results were USP1 inh -2.8%, PI4K2A block 3.1, GLS inh 11.2µM* and PGK inhibitor 0.5%.
For CN1/C(=C/C=C/c2n(C)c3cc([N+](=O)[O-])c([N+](=O)[O-])cc3[n+]2C)C(C)(C)c2ccccc21 the results were USP1 inh inconclusive, PI4K2A block -74.5*, GLS inh -2.4% and PGK inhibitor inconclusive.
O=C1c2cccc(O)c2C(=O)c2c(O)cccc21 was read as PI4K2A block -1.9 and GLS inh -18.4%.
For CCCCNC(=O)C1(C(=O)c2ccc(OC)cc2)CC(C(=O)OCC)=NO1 (stereo unspecified) the results were PI4K2A block 4.8.
Screening c1ccc2nc(-c3nc4ccccc4[nH]3)ccc2c1 returned USP1 inh -15.1%, PI4K2A block -65.9*, GLS inh 7.8% and PGK inhibitor inconclusive.
`O=C1C(=O)c2ccccc2C(O)=C1c1ccccc1F` gave USP1 inh 5.2%, PI4K2A block -0.2, GLS inh 0.4% and PGK inhibitor -4.4%.
Cc1ccc(OCC(=O)Nc2sc3c(c2C#N)CC(C)(C)NC3(C)C)cc1 was read as USP1 inh -0.6%, PI4K2A block 0.1, GLS inh 9.4% and PGK inhibitor 8.3%.
For O=[N+]([O-])c1ccc(/C=N/Nc2ccccn2)cc1 the results were USP1 inh -7.4%, PI4K2A block -2.7, GLS inh 1.4% and PGK inhibitor -5.3%.
For COc1cccc2c1C(=O)c1c(O)c3c(c(O)c1C2=O)CC(O)(C(C)=O)CC3OC1CC(O)C(O)C(C)O1 (stereo unspecified) the results were USP1 inh 25.1µM*, PI4K2A block -10.3, GLS inh 19.0% and PGK inhibitor -9.9%.
Screening Cc1ccc(-c2ccccc2C#N)cc1 returned PI4K2A block -1.7.
`Oc1ccc(/C=N/NC(=S)Nc2cccnc2)c(O)c1` gave USP1 inh -17.3%, PI4K2A block 1.6, GLS inh 20.2% and PGK inhibitor -5.0%.
Screening CC1(C)S[C@@H]2[C@H](NC(=O)[C@H](N)c3ccc(O)cc3)C(=O)N2[C@H]1C(=O)O returned USP1 inh -16.5%, PI4K2A block -2.0, GLS inh -26.1% and PGK inhibitor -5.8%.
CCOC(=O)c1sc2nccc(OC)c2c1N=CNOC was read as USP1 inh -21.7%, PI4K2A block -59.3*, GLS inh -0.2% and PGK inhibitor 7.0%.
O=C1NC(=O)C2(N1)c1ccccc1-c1ccccc12 was read as USP1 inh -21.3%, PI4K2A block -2.5, GLS inh 2.2% and PGK inhibitor inactive.
Screening CC(=O)N1CC=C2C(C#N)=C(N)C(C#N)(C#N)C(CCc3ccccc3)C2C1 (stereo unspecified) returned USP1 inh -21.6%, PI4K2A block inconclusive, GLS inh 2.8% and PGK inhibitor -8.2%.
Screening COc1cc(CN2CCN(Cc3ccc(C)cc3)C(CCO)C2)cc(OC)c1O (stereo unspecified) returned USP1 inh 0.8%, PI4K2A block inconclusive, GLS inh 7.08µM* and PGK inhibitor 6.3%.
Screening CCN(CC)c1ccc(C(=C2C=CC(=[N+](CC)CC)C=C2)c2ccccc2)cc1 returned USP1 inh -16.7%, PI4K2A block -7.5, GLS inh 6.31µM* and PGK inhibitor inactive.
Screening CC(=O)C1=C(c2ccccc2)NC(=O)NC1c1ccc(O)c(O)c1 (stereo unspecified) returned USP1 inh -10.6%, PI4K2A block -1.5, GLS inh 10µM* and PGK inhibitor 2.0%.
`CCOC(=O)[C@@]12CCCC=C1N(CCc1ccc(Cl)cc1)C(=O)[C@H]2CC(=O)NCc1ccc(OC)c(OC)c1` gave PI4K2A block 1.5.
Cc1cccc(NC(=O)c2ccc(OC3CSC3)cc2)c1 was read as USP1 inh -26.6%, PI4K2A block -50.4*, GLS inh 3.5% and PGK inhibitor -20.8%.
`C=CC(=O)N1C/C(=C/c2ccc(F)cc2)C(=O)/C(=C\c2ccc(F)cc2)C1` gave USP1 inh -6.3%, PI4K2A block -12.5, GLS inh 10µM* and PGK inhibitor 10µM*.
For Nc1ccn([C@@H]2O[C@H](CO)[C@H](O)C2(F)F)c(=O)n1 the results were GLS inh 3.3%.
`Cc1ccc(-c2cn(-c3ccccc3)c(=S)[nH]2)cc1C` gave USP1 inh -20.2%, PI4K2A block -2.0, GLS inh 5.9% and PGK inhibitor inactive.
`Cc1ccc(O)c(Nc2c3ccccc3nc3ccccc23)c1` gave USP1 inh -7.3%, PI4K2A block 2.8, GLS inh 8.91µM* and PGK inhibitor 4.7%.
`Cc1occc1C(=O)N/N=C/C=C/c1ccc(N(C)C)cc1` gave USP1 inh -15.0%, PI4K2A block -10.7, GLS inh 19.6% and PGK inhibitor -4.2%.
For O=C1Cc2cc(Cl)ccc2N1 the results were PI4K2A block -0.2.
